Measurements taken from PubChem BioAssay AID1159580 (chemical genetic matrix, 2015).
Values joined by “and” are separate entries in the source; they are usually repeats but may differ in a detail not shown here. Equal entries are not always repeated. Hit rate of the full screen: of about 5,500 compounds, about 2,000 (36%) were called active. About 18% were inconclusive and are not listed. No stated cut-off is given here; in the data, active means normalized growth mostly below about 0.91 (no sharp cut-off); inconclusive means no clear call, values can overlap the other calls; inactive means mostly above about 0.92. This is one part of the list.

Assay: chemical genetic growth profiling, strain panel (AID 1159580);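 further: tested at 20 µM; growth read once vehicle control cultures reached saturation at 30 °C; 1 = growth at the plate median or of vehicle wells; lower values mean less growth of the strain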
Conditions: S. cerevisiae deletion strains, growth OD
[1] = locus YAL040C, strain CLN3, active compounds read low
[2] = locus YCL061C, strain MRC1 (second series), active compounds read low
[3] = locus YER002W, strain NOP16, active compounds read low
[4] = locus YJR075W, strain HOC1, active compounds read low
[5] = locus YMR263W, strain SAP30, active compounds read low
[6] = locus YNL153C, strain GIM3, active compounds read low
[7] = locus YNL175C, strain NOP13, active compounds read low
[8] = locus YNL197C, strain WHI3, active compounds read low
[9] = locus YNL224C, strain SQS1, active compounds read low
[10] = locus YOR083W, strain WHI5 (second series), active compounds read low
[11] = locus YPL241C, strain CIN2, active compounds read low

Measured: normalized growth

N[C@@H](CC(=O)O)C(=O)O
inactive: locus YAL013W, strain DEP1, active compounds read low 1.01 | [1] 1.09 | [2] 1.01 | [3] 1.01 | [4] 1.01 | [5] 1 | [6] 1.02 | [7] 1 | [8] 1 | [9] 0.996 | [10] 0.955 | [11] 1.01

O=c1[nH]cnc2[nH]ncc12
inactive: locus YAL021C, strain ccr4, active compounds read low 1.01 | locus YAL026C, strain drs2, active compounds read low 1 | locus YAL030W, strain snc1, active compounds read low 0.985 | [1] 1.01 | locus YBL061C, strain skt5, active compounds read low 1 | locus YBR009C, strain hhf1, active compounds read low 1 | locus YBR021W, strain FUR4, active compounds read low 1.01 | locus YBR023C, strain chs3, active compounds read low 1 | locus YBR171W, strain sec66, active compounds read low 1.01 | locus YBR229C, strain ROT2, active compounds read low 1.01 | locus YBR231C, strain swc5, active compounds read low 1.02 | locus YBR279W, strain paf1, active compounds read low 1 | locus YCL011C, strain gbp2, active compounds read low 1.01 | locus YCL016C, strain dcc1, active compounds read low 1.01 | locus YCL029C, strain bik1, active compounds read low 1.02 | [2] 0.996 | locus YCL069W, strain vba3, active compounds read low 1.01 | locus YCR088W, strain abp1, active compounds read low 0.993 | locus YDL005C, strain med2, active compounds read low 0.998 | locus YDL035C, strain GPR1, active compounds read low 0.997 | locus YDL040C, strain nat1, active compounds read low 0.988 | locus YDL074C, strain BRE1, active compounds read low 0.996 | locus YDL101C, strain DUN1, active compounds read low 1.01 | locus YDL134C, strain PPH21, active compounds read low 0.993 | locus YDL185W, strain tfp1, active compounds read low 1.02 | locus YDL192W, strain arf1, active compounds read low 1.01 | locus YDR001C, strain nth1, active compounds read low 0.992 | locus YDR069C, strain doa4, active compounds read low 1.04 | locus YDR101C, strain arx1, active compounds read low 1 | locus YDR137W, strain rgp1, active compounds read low 0.993 | locus YDR159W, strain sac3, active compounds read low 1.02 | locus YDR162C, strain NBP2, active compounds read low 1.01 | locus YDR195W, strain ref2 0.958 | locus YDR297W, strain sur2, active compounds read low 1 | locus YDR318W, strain mcm21, active compounds read low 1.01 | locus YDR334W, strain swr1, active compounds read low 1.03 | locus YDR335W, strain msn5, active compounds read low 1.01 | locus YDR388W, active compounds read low 1.02 | locus YDR392W, strain spt3, active compounds read low 0.966 | locus YDR502C, strain sam2, active compounds read low 1.01 | locus YEL003W, strain gim4, active compounds read low 1.01 | locus YEL037C, strain rad23, active compounds read low 1.01 | locus YEL061C, strain CIN8 (second series), active compounds read low 1.02 | locus YEL061C, strain CIN8, active compounds read low 1 | [3] 1 | locus YER015W, strain faa2, active compounds read low 1.01 | locus YER016W, strain bim1, active compounds read low 0.97 | locus YER110C, active compounds read low 1.03 | locus YER111C, strain swi4, active compounds read low 1 | locus YER155C, strain BEM2 (second series), active compounds read low 1.01 | locus YER155C, strain BEM2, active compounds read low 1.01 | locus YER167W, strain BCK2, active compounds read low 0.999 | locus YFR010W, strain ubp6, active compounds read low 1.01 | locus YGL078C, strain dbp3, active compounds read low 1.01 | locus YGL086W, strain mad1, active compounds read low 1 | locus YGL167C, strain pmr1, active compounds read low 1.01 | locus YGL173C, strain kem1, active compounds read low 0.998 | locus YGL227W, strain vid30, active compounds read low 1.01 | locus YGL240W, strain doc1, active compounds read low 1.04 | locus YGL248W, strain PDE1, active compounds read low 1.01 | locus YGL253W, strain hxk2, active compounds read low 0.995 | locus YGR135W, strain pre9, active compounds read low 1.01 | locus YGR252W, strain gcn5, active compounds read low 0.989 | locus YHR013C, strain ard1, active compounds read low 0.968 | locus YHR027C, strain rpn1, active compounds read low 1 | locus YHR030C, strain SLT2, active compounds read low 1.01 and 0.983 | locus YHR079C, strain IRE1 (second series), active compounds read low 1.02 | locus YHR079C, strain IRE1, active compounds read low 1.04 | locus YHR094C, strain hxt1, active compounds read low 1.03 | locus YHR129C, strain ARP1, active compounds read low 1 | locus YHR142W, strain chs7, active compounds read low 0.998 | locus YHR200W, strain rpn10, active compounds read low 1.03 | locus YIL066C, strain RNR3, active compounds read low 1.01 | locus YIL073C, strain SPO22, active compounds read low 1.04 | locus YIL125W, strain kgd1, active compounds read low 1.02 | locus YIR030C, strain dcg1, active compounds read low 1.01 | locus YJL092W, strain hpr5, active compounds read low 1.01 | locus YJL095W, strain BCK1 (second series), active compounds read low 1.01 | locus YJL095W, strain BCK1, active compounds read low 1.02 and 1.03 | locus YJL115W, strain asf1, active compounds read low 1.02 | locus YJL129C, strain trk1, active compounds read low 1.01 | locus YJL134W, strain LCB3, active compounds read low 0.999 | locus YJL154C, strain vps35, active compounds read low 1.01 | locus YJL164C, strain tpk1, active compounds read low 0.981 | locus YJL166W, strain qcr8, active compounds read low 1.02 | locus YJL168C, strain set2, active compounds read low 1.02 | locus YJL187C, strain SWE1 (second series), active compounds read low 1.02 | locus YJL187C, strain SWE1, active compounds read low 1.01 | locus YJR043C, strain POL32, active compounds read low 0.988 | locus YJR066W, strain TOR1, active compounds read low 0.974 | [4] 1.01 | locus YKL009W, strain mrt4, active compounds read low 1.02 | locus YKL068W, active compounds read low 1.01 | locus YKL085W, strain MDH1 (second series), active compounds read low 1 | locus YKL085W, strain MDH1, active compounds read low 1 | locus YKL160W, strain elf1, active compounds read low 1 | locus YKR001C, strain vps1, active compounds read low 1.01 | locus YKR026C, strain gcn3, active compounds read low 1.06 | locus YKR091W, strain srl3, active compounds read low 0.999 | locus YLL001W, strain dnm1, active compounds read low 1.01 | locus YLL026W, active compounds read low 1 | locus YLL041C, strain sdh2, active compounds read low 0.987 | locus YLR027C, strain aat2, active compounds read low 1.01 | locus YLR039C, strain RIC1, active compounds read low 1 | locus YLR058C, strain SHM2, active compounds read low 1.01 | locus YLR102C, strain apc9, active compounds read low 1.02 | locus YLR113W, strain HOG1, active compounds read low 1.02 | locus YLR221C, strain rsa3, active compounds read low 1.01 | locus YLR258W, strain gsy2, active compounds read low 1 | locus YLR262C, strain YPT6 (second series), active compounds read low 1 | locus YLR262C, strain YPT6, active compounds read low 1.04 | locus YLR268W, strain sec22, active compounds read low 1.02 | locus YLR320W, strain mms22, active compounds read low 0.992 | locus YLR330W, strain CHS5, active compounds read low 1 | locus YLR342W, strain FKS1 (second series), active compounds read low 0.982 | locus YLR342W, strain FKS1, active compounds read low 1.02 | locus YLR357W, strain rsc2, active compounds read low 0.998 | locus YLR370C, strain arc18, active compounds read low 1.01 | locus YLR371W, strain rom2, active compounds read low 1.01 | locus YLR384C, strain iki3, active compounds read low 1 | locus YLR418C, strain cdc73, active compounds read low 1.01 | locus YML016C, strain PPZ1, active compounds read low 1.01 | locus YML032C, strain rad52, active compounds read low 1.01 | locus YML120C, strain ndi1, active compounds read low 1.02 | locus YML124C, strain tub3, active compounds read low 1.02 | locus YMR058W, strain fet3, active compounds read low 1.02 | locus YMR078C, strain ctf18, active compounds read low 1.02 | locus YMR125W, strain sto1, active compounds read low 0.998 | locus YMR129W, active compounds read low 1.01 | locus YMR205C, strain PFK2, active compounds read low 0.998 | locus YMR223W, strain ubp8, active compounds read low 1.01 | locus YMR231W, strain pep5, active compounds read low 1 | [5] 0.997 | locus YMR307W, strain GAS1, active compounds read low 1.02 and 1.01 | locus YNL067W, strain RPL9B, active compounds read low 1.02 | locus YNL071W, strain lat1, active compounds read low 1.02 | [6] 1.03 | [7] 1.01 | locus YNL183C, strain NPR1, active compounds read low 0.977 | [8] 1.01 | locus YNL209W, strain ssb2, active compounds read low 0.998 | [9] 0.994 | locus YNL233W, strain BNI4, active compounds read low 1.01 | locus YNL248C, strain rpa49, active compounds read low 1.04 | locus YNL250W, strain rad50, active compounds read low 1.01 | locus YNL271C, strain bni1, active compounds read low 1.02 | locus YNL298W, strain CLA4, active compounds read low 1.01 | locus YNL307C, strain MCK1, active compounds read low 1.03 | locus YNL322C, strain KRE1 (second series), active compounds read low 0.993 | locus YNL322C, strain KRE1, active compounds read low 1.01 | locus YNR049C, strain mso1, active compounds read low 1.02 | locus YNR052C, strain pop2, active compounds read low 1.02 | locus YOL006C, strain TOP1, active compounds read low 1.05 | locus YOL012C, strain htz1 0.934 | locus YOL147C, strain pex11, active compounds read low 1.01 | locus YOR001W, strain rrp6, active compounds read low 1.05 | locus YOR061W, strain CKA2, active compounds read low 1.01 | locus YOR069W, strain VPS5, active compounds read low 1 | locus YOR070C, strain gyp1, active compounds read low 0.996 | locus YOR080W, strain dia2, active compounds read low 1.02 | [10] 1.04 | locus YOR083W, strain WHI5, active compounds read low 1.05 | locus YOR106W, strain vam3, active compounds read low 1.03 | locus YOR136W, strain idh2, active compounds read low 1.02 | locus YOR144C, strain elg1, active compounds read low 1.01 | locus YOR184W, strain ser1, active compounds read low 1.01 | locus YOR231W, strain MKK1, active compounds read low 1.03 | locus YOR265W, strain rbl2, active compounds read low 1.01 | locus YOR270C, strain vph1, active compounds read low 1.08 | locus YOR290C, strain snf2, active compounds read low 0.993 | locus YOR316C, strain cot1, active compounds read low 1.01 | locus YPL051W, strain arl3, active compounds read low 1.01 | locus YPL078C, strain atp4, active compounds read low 1.03 | locus YPL106C, strain sse1, active compounds read low 1.01 | locus YPL240C, strain hsp82, active compounds read low 1 | [11] 1 | locus YPL256C, strain CLN2, active compounds read low 1 | locus YPR119W, strain clb2, active compounds read low 1.02 | locus YPR141C, strain kar3, active compounds read low 1.03 | locus YPR163C, strain tif3, active compounds read low 1.03 | locus YPR167C, strain met16, active compounds read low 1.02 | strain wtn01, active compounds read low 1
